The text below walks through data of PubChem BioAssay (NCATS).

Values joined by “and” are separate entries in the source; they are usually repeats but may differ in a detail not shown here. Equal entries are not always repeated. Records with an inconclusive call do not appear. Active and inactive are the calls of the source. Unless noted, calls come from the whole dose curve; as a rule, active = well fitted curve in the direction sought with a large enough effect; inconclusive = small, poorly fitted or top-dose-only effect, or another doubt; inactive = no such curve, though single readings can be large; an effect the other way counts as inactive or inconclusive. Residues, ends and D or L forms follow the SMILES beside them. *: point of attachment. Cbz = O=C(OCc1ccccc1)*

Assay [1] concerns the target Transient receptor potential cation channel subfamily V member 1 (Homo sapiens) (UniProt Q8NER1). The experiment in a line: HTS Assay for Compounds that Act as Enhancers of the Vanilloid Receptor 1 (AID 488979). Note: 0% is about no effect. A digest of the protocol:
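TRPV1-expressing cells loaded with Fluo-8 calcium dye; compounds added and calcium influx read kinetically for 3 min (agonist phase), then capsaicin at EC20 added and read 2 min more for enhancement. Fluorescence ex 480/em 520 nm.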

Assay [2] addresses Thyrotropin receptor (Homo sapiens) (UniProt P16473). The experiment in a line: qHTS Assay for Antagonists of the Thyroid Stimulating Hormone Receptor (AID 488980). Note: series mostly up to about 58 µM; 0% is about no effect. A digest of the protocol:
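Cells expressing human TSHR (HEK293) are dispensed in HBSS/HEPES containing 70 uM RO 20-1724, compound is added, then TSH at EC80 (4 nM final). Antibody in lysis buffer follows, 30 minutes at room temperature before HTRF detection.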
For orientation: Quantitative high-throughput screening tests each substance at several concentrations.

The target in assay [3] is D(1A) dopamine receptor (Homo sapiens) (UniProt P21728). Nature of the assay: HTS Assay for Allosteric Agonists of the Human D1 Dopamine Receptor: Primary Screen for Agonists (AID 488981). Note: 0% is about no effect. In short, it runs like this: (§1)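 Tetracycline-induced HEK293 T-REx cells force-coupled to calcium signalling were incubated overnight at 30 C and dye-loaded at room temperature. Calcium flux over 180 s after compound addition flagged agonists; a further 180 s read after EC20 dopamine flagged potentiators.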
Chain of D(1A) dopamine receptor (Homo sapiens) (P21728 whole entry, looked up): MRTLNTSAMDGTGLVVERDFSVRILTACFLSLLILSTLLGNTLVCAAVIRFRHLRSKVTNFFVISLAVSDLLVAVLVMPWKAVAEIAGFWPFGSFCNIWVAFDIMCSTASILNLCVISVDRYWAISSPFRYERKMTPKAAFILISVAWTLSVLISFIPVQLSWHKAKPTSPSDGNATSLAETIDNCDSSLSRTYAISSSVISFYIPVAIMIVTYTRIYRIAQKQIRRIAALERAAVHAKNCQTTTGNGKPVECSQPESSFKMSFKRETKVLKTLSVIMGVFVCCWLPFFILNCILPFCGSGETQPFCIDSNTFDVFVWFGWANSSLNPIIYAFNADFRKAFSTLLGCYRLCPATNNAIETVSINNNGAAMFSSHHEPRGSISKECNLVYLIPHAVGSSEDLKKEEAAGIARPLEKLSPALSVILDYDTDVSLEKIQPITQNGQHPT

For assay [4] the target is unchanged. Nature of the assay: HTS Assay for Allosteric Agonists of the Human D1 Dopamine Receptor: Primary Screen for Potentiators (AID 488982). Note: potency is the fitted concentration of half-maximal effect. A digest of the protocol: as §1
Assay [5] has the same target. Nature of the assay: HTS Assay for Allosteric Agonists of the Human D1 Dopamine Receptor: Primary Screen for Antagonists (AID 488983).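 Note: calcium flux response to an EC80 dopamine challenge measured with no-wash dye; % is set by controls: 0 for no effect and ±100 for the full control effect; nearly all actives have a fitted effect of over 65% in size.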 In short, it runs like this:
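Calcium flux readout, no-wash dye, inducible HEK293 T-REx D1 line (force-coupled). Compound added after 10 s baseline, 180 s kinetic read; then dopamine at EC80, further 180 s read.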

The nature of assay [6]: Validation screen for small molecules that induce genotoxicity in human embryonic kidney (HEK293T) cells expressing luciferase-tagged ELG1 (AID 493106). Note: 0% is about no effect. A digest of the protocol:
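qHTS format; 2,000 HEK293T ELG1-luc cells/well; 23 nL compound via pin tool; 16 hr, 37 °C/5% CO2; ONE-Glo, 30 min RT; luminescence read.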

For assay [7], the target named is ATPase family AAA domain-containing protein 5 (Homo sapiens) (UniProt Q96QE3). The experiment in a line: Validation screen for small molecules that inhibit ELG1-dependent DNA repair in human embryonic kidney (HEK293T) cells expressing luciferase-tagged ELG1 (AID 493107).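 Note: cells co-treated with the DNA-damaging agent 5-fluorouridine alongside compound; series mostly up to about 46 µM; % is set by controls: 0 for no effect and ±100 for the full control effect; inhibitors lower the ELG1-luciferase luminescence signal; nearly all actives have a fitted effect of over 70% in size.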 A digest of the protocol: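 ELG1-luciferase HEK293T reporter; 5-fluorouridine + compound/DMSO, 16 hr, 37 °C, 5% CO2; ONE-Glo 30 min RT; luminescence read, qHTS format.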
Chain of ATPase family AAA domain-containing protein 5 (Homo sapiens) (Q96QE3 whole entry, looked up, the tested form may be a part): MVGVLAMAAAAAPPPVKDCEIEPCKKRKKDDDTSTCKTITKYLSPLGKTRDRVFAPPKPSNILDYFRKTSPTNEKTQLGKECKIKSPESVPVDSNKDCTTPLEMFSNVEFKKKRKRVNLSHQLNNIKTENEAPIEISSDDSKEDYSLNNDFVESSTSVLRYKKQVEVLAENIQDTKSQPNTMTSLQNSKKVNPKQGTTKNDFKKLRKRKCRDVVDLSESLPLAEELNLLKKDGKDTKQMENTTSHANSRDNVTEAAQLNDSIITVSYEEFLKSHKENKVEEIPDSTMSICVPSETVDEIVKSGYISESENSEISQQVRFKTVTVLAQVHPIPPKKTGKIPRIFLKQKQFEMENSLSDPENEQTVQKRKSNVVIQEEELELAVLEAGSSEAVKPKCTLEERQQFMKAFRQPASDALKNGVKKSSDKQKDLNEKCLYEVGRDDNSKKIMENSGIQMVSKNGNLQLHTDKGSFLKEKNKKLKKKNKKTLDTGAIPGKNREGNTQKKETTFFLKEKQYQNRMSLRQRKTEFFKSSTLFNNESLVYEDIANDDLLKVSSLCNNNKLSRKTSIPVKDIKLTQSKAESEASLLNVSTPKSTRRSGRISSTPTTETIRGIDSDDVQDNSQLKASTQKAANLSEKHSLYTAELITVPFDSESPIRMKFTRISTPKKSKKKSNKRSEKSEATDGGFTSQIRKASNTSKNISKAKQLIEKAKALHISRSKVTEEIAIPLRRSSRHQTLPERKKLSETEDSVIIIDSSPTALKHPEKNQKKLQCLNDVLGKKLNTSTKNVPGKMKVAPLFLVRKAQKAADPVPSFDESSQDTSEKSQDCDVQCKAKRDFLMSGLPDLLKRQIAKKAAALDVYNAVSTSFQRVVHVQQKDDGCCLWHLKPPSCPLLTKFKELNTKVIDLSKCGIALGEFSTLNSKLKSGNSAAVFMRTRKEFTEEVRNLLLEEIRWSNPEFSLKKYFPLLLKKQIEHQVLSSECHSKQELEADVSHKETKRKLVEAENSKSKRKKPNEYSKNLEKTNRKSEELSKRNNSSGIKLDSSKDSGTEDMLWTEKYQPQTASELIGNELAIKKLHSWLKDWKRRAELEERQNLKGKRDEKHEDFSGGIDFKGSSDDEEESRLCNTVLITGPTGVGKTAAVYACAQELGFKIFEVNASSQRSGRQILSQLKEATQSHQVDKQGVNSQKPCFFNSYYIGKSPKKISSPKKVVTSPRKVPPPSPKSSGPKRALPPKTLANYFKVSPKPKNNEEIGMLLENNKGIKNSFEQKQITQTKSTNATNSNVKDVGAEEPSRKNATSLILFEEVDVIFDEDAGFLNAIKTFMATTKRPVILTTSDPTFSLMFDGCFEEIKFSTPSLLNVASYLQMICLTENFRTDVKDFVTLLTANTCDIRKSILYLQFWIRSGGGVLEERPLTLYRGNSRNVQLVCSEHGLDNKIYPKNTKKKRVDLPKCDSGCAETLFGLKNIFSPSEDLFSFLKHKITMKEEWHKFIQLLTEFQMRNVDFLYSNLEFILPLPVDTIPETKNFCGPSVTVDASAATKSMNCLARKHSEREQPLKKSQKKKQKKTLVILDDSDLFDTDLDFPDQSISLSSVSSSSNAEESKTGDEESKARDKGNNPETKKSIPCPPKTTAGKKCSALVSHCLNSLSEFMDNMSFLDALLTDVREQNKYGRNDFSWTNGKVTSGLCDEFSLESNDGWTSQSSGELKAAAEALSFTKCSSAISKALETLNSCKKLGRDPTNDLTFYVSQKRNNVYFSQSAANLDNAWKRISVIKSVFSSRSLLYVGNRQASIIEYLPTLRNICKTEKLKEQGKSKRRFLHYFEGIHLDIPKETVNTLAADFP

The target in assay [8] is Thyrotropin-releasing hormone receptor (Homo sapiens) (UniProt P34981). Nature of the assay: qHTS for Small Molecule Agonists and Allosteric Enhancers of Human TRH Receptor: Validation Screen for Agonists (AID 493127;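 active = calcium activation more than 3 SD above the typical response in the agonist read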;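 note: intracellular calcium rise by fluo-8 fluorescence before TRH EC20 addition; 0% is about no effect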). The conditions noted are these: TRH receptor agonist cell assay; at 2 µM; stronger effect = higher value. A digest of the protocol:
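Read-out: intracellular calcium release measured kinetically by FDSS (fluo-8, ex 480/em 530 nm), 1 reading/s after a 10-cycle baseline. TRHR cells, 2000/well, cultured 18 h at 33.5C, dye-loaded at room temp. Compound-evoked positive calcium signal flags agonists.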

Assay [9] can be described thus: Nrf2 qHTS screen for inhibitors: Validation (AID 493153; active = well fitted inhibition curve with a large enough effect in the main read-out, with a control signal flat, not every such curve was filed as active). The conditions noted are these: Potency: luciferase luminescence; viability change: measured here: cytotoxicity max response. In short, it runs like this: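 Concentration-response test in A549 ARE_Fluc reporter cells (5% FBS OPTI-MEM), compound exposure 18-24 h at 37°C, 5% CO2. Cell viability measured first by CellTiter-Fluor fluorescence; ARE-driven luciferase luminescence then measured as Nrf2 activity.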

A short description of assay [10]: qHTS for Inhibitors of Cell Surface uPA Generation: Validation Assay (AID 493164).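 Note: RAW 264.7 macrophage cells exposed to compound for 18 h; 0% is about no effect.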 A digest of the protocol:
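Compounds are titrated over seven points (2.45 nM–38.3 uM final) onto pre-plated RAW 264.7 cells and incubated for 18 h. Retained intracellular ATP, measured with ATP-Lite, indicates blocked lethal factor entry.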

In assay [11] the target is Galactokinase (Homo sapiens) (UniProt P51570). The experiment in a line: qHTS Validation Assay for Inhibitors of Human Galactokinase (GALK) (AID 493189). Note: 0% is about no effect. A digest of the protocol:
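Compounds were pin-transferred into ATP buffer, then GALK-galactose mix was added (final 5 nM enzyme, 100 uM galactose, 35 uM ATP). After 1 h at room temperature, remaining ATP was measured luminescently.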

The nature of assay [12]: Validation screen for small molecules that induce DNA re-replication in SW480 colon adenocarcinoma cells (AID 504364). Note: 0% is about no effect. A digest of the protocol:
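Read-out: total Hoechst intensity of nuclei by fluorescence scanning imager; hits raise the fraction of nuclei with elevated DNA content. Cells received compound for 48 hr at 37 C before a 40 min stain.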

For assay [13], the target named is Peptidyl-prolyl cis-trans isomerase NIMA-interacting 1 (Homo sapiens) (UniProt Q13526). The experiment in a line: qHTS Validation Assay to Find Inhibitors of Pin1 (AID 504536; active = well fitted inhibition curve with a large enough effect in the polarisation, with a control signal flat, not every such curve was filed as active; the % refers to the polarisation; note: potency is the fitted concentration of half-maximal effect). A digest of the protocol:
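Fluorescence polarization competition: compounds (titration) displace HiFluor-488-labeled Pin1-1b peptide from Pin1 (0.3 uM final) in pH 7.5 HEPES buffer with DTT, 10 min at room temperature; %Activity normalized to no-enzyme wells, curves fitted.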

Assay [14] concerns the target Phosphoglycerate kinase, glycosomal (Trypanosoma brucei brucei) (UniProt P07378). The experiment in a line: qHTS Validation Assay to Find Inhibitors of Phosphoglycerate Kinase (AID 504547).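 Note: control wells lack PGK and mark full inhibition.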 In short, it runs like this: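 In TEA buffer (100mM, pH 7.6) containing 5mM MgCl2 and 0.01% Tween-20, the GAPDH-coupled PGK reaction proceeded for 60 minutes at room temperature before a single luminescence reading using Kinase-Glo Plus.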

The target of assay [15] is phosphoglycerate mutase (Leishmania major) (UniProt Q4Q090). Nature of the assay: qHTS Validation Assay to Find Inhibitors of Phosphoglycerate Mutase (AID 504548).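 Note: end-point luminescence from Kinase-GloPlus after the PGAM reaction; series mostly up to about 58 µM; % is set by controls: 0 for no effect and ±100 for the full control effect.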 The conditions noted are these: Potency: inhibition qHTS. In short, it runs like this:
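L. major PGAM (1.25nM final) was added to substrate buffer and pinned compound, incubated 45 minutes at room temperature, then Kinase-GloPlus added; luminescence read after 10 minutes. Buffer: 100 mM TEA pH 7.6, 5 mM MgCl2, 0.01% Tween-20.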

For assay [16], the target named is Ubiquitin carboxyl-terminal hydrolase 1 (Homo sapiens) (UniProt O94782). Nature of the assay: Inhibitors of USP1/UAF1: Pilot qHTS (AID 504865). Note: nearly all actives have a fitted effect of over 35% in size. Note: potency is the fitted concentration of half-maximal effect. In short, it runs like this:
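Kinetic fluorescence assay: 1nM USP1/UAF1, 15 min compound preincubation, then 150nM Ub-Rho; 480/540 nm.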

The nature of assay [17]: qHTS for Inhibitors of ATXN expression: Validation of Cytotoxic Assay (AID 588349). Note: % is set by controls: 0 for no effect and ±100 for the full control effect. A digest of the protocol:
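Cytotoxicity counter-screen: HEK293 cells exposed to compound titrations, 72 hr, 37 degrees C. Read-out is intracellular ATP (CellTiter Glo luminescence) as a viability measure.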

A short description of assay [18]: qHTS for Inhibitors of ATXN expression: Validation (AID 588378). Note: series mostly up to about 57 µM; % is set by controls: 0 for no effect and ±100 for the full control effect; nearly all actives have a fitted effect of over 75% in size. A digest of the protocol:
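Validation of ATXN2 expression inhibitors uses a cell-based luciferase fusion reporter in HEK293 cells, with 24 h compound exposure and paired viability (fluorescence) and reporter (luminescence) end-point reads.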

Assay [19] concerns the target ATP-dependent 6-phosphofructokinase (Trypanosoma brucei brucei) (UniProt O15648). Nature of the assay: qHTS Assay to Find Inhibitors of T. brucei phosphofructokinase: hit validation (AID 492961).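 Note: luminescence reports ADP formed as PFK phosphorylates fructose-6-phosphate with ATP; series mostly up to about 51 µM; % is set by controls: 0 for no effect and ±100 for the full control effect.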 A digest of the protocol: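 PFK 1.25 nM, F6P 0.5 mM, ATP 0.1 mM, MgCl2 5 mM, 0.1 M TEA pH 8.0, Tween20 0.01%, BSA 0.1%; 45 min RT. ADP-Glo two-step detection, luminescence. qHTS titration; curve fitting with curve-class categorization.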

Chain of Galactokinase (Homo sapiens) (P51570 whole entry, looked up): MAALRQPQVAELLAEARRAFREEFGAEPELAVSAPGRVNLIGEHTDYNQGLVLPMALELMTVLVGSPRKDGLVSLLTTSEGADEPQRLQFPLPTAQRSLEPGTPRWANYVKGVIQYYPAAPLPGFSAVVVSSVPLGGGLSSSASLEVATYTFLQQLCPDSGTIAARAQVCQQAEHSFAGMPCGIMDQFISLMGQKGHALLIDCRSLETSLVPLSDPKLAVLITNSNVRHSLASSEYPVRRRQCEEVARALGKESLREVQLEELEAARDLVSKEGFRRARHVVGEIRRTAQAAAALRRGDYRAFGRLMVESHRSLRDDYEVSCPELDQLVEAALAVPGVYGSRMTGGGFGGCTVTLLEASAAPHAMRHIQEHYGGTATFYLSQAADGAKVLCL
Chain of Peptidyl-prolyl cis-trans isomerase NIMA-interacting 1 (Homo sapiens) (Q13526 whole entry, looked up): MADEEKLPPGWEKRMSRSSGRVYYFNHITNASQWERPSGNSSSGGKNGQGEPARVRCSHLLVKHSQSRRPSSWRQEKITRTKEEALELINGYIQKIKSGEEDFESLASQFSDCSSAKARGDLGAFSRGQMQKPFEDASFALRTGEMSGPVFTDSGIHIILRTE
Chain of Thyrotropin receptor (Homo sapiens) (P16473 whole entry, looked up): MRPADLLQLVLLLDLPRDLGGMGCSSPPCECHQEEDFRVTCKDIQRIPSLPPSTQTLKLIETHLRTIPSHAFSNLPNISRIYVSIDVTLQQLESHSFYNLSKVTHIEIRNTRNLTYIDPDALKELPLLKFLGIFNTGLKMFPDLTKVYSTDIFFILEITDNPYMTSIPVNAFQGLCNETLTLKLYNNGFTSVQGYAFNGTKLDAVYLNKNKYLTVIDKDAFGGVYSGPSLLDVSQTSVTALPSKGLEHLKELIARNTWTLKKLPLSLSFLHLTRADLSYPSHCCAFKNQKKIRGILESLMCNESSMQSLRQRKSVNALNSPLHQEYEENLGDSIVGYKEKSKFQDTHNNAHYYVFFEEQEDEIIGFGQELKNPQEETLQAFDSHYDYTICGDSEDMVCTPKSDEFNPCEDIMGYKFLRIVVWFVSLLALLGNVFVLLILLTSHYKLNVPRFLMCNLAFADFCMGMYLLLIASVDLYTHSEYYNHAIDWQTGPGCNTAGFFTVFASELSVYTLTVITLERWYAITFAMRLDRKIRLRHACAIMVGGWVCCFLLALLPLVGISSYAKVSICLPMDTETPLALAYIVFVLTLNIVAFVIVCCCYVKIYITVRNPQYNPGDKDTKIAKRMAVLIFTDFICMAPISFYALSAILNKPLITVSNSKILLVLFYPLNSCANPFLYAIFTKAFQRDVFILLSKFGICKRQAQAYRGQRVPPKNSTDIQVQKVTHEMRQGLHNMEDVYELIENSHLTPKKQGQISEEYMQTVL
Chain of phosphoglycerate mutase (Leishmania major) (Q4Q090 1-553): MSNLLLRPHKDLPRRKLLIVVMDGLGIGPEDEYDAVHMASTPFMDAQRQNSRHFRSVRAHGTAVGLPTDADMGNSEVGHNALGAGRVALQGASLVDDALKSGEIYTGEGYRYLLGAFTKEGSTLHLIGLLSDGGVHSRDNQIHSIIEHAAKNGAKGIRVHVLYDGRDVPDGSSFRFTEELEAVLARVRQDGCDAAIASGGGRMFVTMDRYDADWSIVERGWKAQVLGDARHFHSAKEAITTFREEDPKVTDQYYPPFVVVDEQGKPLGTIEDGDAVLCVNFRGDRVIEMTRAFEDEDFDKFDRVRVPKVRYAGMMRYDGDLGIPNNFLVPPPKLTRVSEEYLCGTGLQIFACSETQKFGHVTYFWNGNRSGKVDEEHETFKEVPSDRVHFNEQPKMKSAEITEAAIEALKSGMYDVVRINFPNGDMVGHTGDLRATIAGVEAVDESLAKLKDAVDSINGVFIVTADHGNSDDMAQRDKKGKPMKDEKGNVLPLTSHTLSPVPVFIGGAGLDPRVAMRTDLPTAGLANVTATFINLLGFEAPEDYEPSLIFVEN
Chain of Ubiquitin carboxyl-terminal hydrolase 1 (Homo sapiens) (O94782 whole entry, looked up): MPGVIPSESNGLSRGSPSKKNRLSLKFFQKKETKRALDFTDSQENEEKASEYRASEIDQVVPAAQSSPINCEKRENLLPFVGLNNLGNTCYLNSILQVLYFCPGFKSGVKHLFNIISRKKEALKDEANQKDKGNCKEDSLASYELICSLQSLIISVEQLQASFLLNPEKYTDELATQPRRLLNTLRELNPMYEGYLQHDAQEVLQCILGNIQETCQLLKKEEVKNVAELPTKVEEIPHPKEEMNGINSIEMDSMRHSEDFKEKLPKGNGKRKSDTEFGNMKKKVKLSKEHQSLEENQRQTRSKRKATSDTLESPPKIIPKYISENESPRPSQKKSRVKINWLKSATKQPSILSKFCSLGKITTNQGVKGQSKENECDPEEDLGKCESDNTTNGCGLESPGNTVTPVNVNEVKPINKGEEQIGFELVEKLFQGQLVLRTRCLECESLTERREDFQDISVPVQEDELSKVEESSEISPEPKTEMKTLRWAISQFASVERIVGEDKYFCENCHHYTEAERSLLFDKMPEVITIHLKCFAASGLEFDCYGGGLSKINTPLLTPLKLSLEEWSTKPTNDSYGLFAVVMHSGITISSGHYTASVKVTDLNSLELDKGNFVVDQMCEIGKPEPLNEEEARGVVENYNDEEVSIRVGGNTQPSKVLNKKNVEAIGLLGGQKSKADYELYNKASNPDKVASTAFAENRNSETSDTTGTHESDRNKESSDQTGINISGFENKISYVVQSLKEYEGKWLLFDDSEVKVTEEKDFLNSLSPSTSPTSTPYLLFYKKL

For the molecule `CCCCCCCCCCCCCCSCC(=O)O`, the outcome in assay [1], in [2] and in assay [10] was inactive. The Potency entry in [3], in [4], in assay [5], in assay [6], in assay [7] and in assay [9] was “inactive” in each case. The Potency entry in [11], in [12], in assay [14], in assay [15], in assay [17] and in [18] was “inactive” in each case. Moreover, in assay [8], the activation is 0.688% (inactive). For the same molecule, the viability change in assay [9] turned out to be 0.626%. Besides, the figures for the Potency in assay [13] and in assay [16] were 23.9 µM (active) and 25.1 µM (active), respectively.

As for `CCN1C(=O)C=CC1=O`, the outcome in [1], in [2] and in [10] was inactive. In addition, the Potency result in assay [3], in assay [4], in assay [5], in [6], in assay [7] and in assay [9] was “inactive” throughout. For the same molecule, the Potency entry in assay [11], in assay [12], in assay [13], in [14], in assay [15] and in [16] was “inactive” in each case. In addition, the Potency entry in assay [17] and in assay [18] was “inactive” each time. In assay [8], the activation was 1.12% (inactive). Also, in assay [9], the viability change was 1.81%.

Regarding `CC[N+](CC)(CC)CC(=O)Nc1c(C)cccc1C`, the result in [1], in [2] and in [10] was inactive. Besides, the Potency result in assay [3], in assay [4], in assay [5], in assay [6], in assay [7] and in assay [9] was “inactive” each time. The Potency result in [11], in assay [12], in assay [13], in assay [14], in [15] and in assay [16] was “inactive” in each case. For the same molecule, the Potency result in [17] and in assay [18] was “inactive” in each case. In assay [8], the activation is 0.625% (inactive). Further, the viability change in [9] is -3.66%.

Consider `CC(C)[C@H](NC(=O)OCc1ccccc1)C(=O)N[C@H](C=O)Cc1ccccc1` (Cbz-Val-Phe-aldehyde), for which the result in [1], in assay [2] and in assay [10] was inactive. In addition, the Potency result in assay [3], in assay [5], in assay [6], in assay [7], in assay [9] and in [11] was “inactive” in each case. Moreover, the Potency result in assay [12], in assay [13], in assay [14], in [15], in assay [16] and in [18] was “inactive” throughout. Moreover, the Potency in assay [4] is 2.06 µM (active). Further, the activation in assay [8] was 0.25% (inactive). Moreover, in assay [9], the viability change amounted to 13.7%.

Turning to `CCCCCCCCCCCCCCCCCCOC[C@H](COP(=O)([O-])OCC[N+](C)(C)C)OC`, the result in assay [1], in [2], in [19] and in assay [10] was inactive. The Potency result in assay [3], in assay [4], in [5], in [7], in [11] and in [12] was “inactive” each time. In addition, the Potency result in [13], in assay [14], in assay [15], in assay [16] and in assay [18] was “inactive” throughout. The activation in [8] is 0.938% (inactive).

Take `CC(C)NC[C@H](O)COc1ccc(CC(N)=O)cc1`: the result in [1], in [2], in assay [19] and in assay [10] was inactive. Further, the Potency result in assay [3], in assay [4], in assay [5], in assay [6], in assay [7] and in [9] was “inactive” throughout. The Potency entry in assay [11], in assay [12], in assay [13], in assay [15], in [16] and in assay [18] was “inactive” each time. Further, the activation in [8] is 0.25% (inactive) and -0.125% (inactive). The viability change in [9] is -0.176%.

Regarding `COc1ccc(CCN(C)CCc2ccc(OC)c(OC)c2)cc1OC`, the result in assay [1], in assay [2] and in assay [10] was inactive. The Potency entry in assay [3], in [4], in [5], in assay [6], in assay [7] and in assay [9] was “inactive” throughout. The Potency result in assay [11], in assay [12], in assay [13], in [14], in assay [15] and in [16] was “inactive” throughout. In addition, the Potency entry in [17] and in assay [18] was “inactive” each time. In addition, in [8], the activation was -4.19% (inactive). For the same molecule, the viability change in assay [9] amounted to 4.35%.
